RORg inh = qHTS for inhibitors of ROR gamma transcriptional activity. Drosophila S2 Gal4-RORgamma UAS-luciferase reporter, 20 h. 310,000 tested, 5.4% active. Nuclear receptor ROR-gamma (Mus musculus), P51450. Potency, µM (highest dose often 53.6 µM), without a hit: at the highest dose activity change, negative = inhibition, usual class: inhibitors; also: nearly all actives have a fitted effect of over 60% in size
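Read-out: Photinus luciferase luminescence; inhibitors lower reporter signal. Insect Schneider cells with Gal4-ROR gamma fusion under metallothionein promoter, UAS reporter; 700 uM final copper sulfate induction, 20 hr, ambient temperature.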
ELG1 DNA repair = qHTS screen for small molecules that inhibit ELG1-dependent DNA repair in human embryonic kidney (HEK293T) cells expressing luciferase-tagged ELG1; Potency, µM (doses to about 46.1 µM), inactives show top-dose activity change, negative = inhibition, usual class: inhibitors; HEK293T ELG1-luciferase reporter, luminescence, 16 h; DNA damage induced by 5-fluorouridine; 330,000 tested, 2.3% active; also: nearly all actives have a fitted effect of over 55% in size
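Reporter activity after DNA damage by 5-fluorouridine is monitored. Compound-treated cells incubate 16 hr at 37 °C, then ONE-Glo is added for 30 min before luminescence reading.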
DT40 TDP1 CPT = qHTS for Inhibitors of human tyrosyl-DNA phosphodiesterase 1 (TDP1): qHTS in cells in presence of CPT; AID 686979, 2013; chicken DT40 Tdp1-/-;hTDP1 cells + 20 nM CPT, ATP luminescence, 48 h; Potency, µM (titrated, usually from 46.2 µM), for the others: top-dose activity change, negative = growth inhibition, actives largely listed as inhibitors; 420,000 tested, 12% active; also: nearly all actives have a fitted effect of over 55% in size
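Chicken DT40 Tdp1-/- cells complemented with human TDP1, 400 cells/well, exposed to compounds plus 20 nM camptothecin for at least 48 h at 37 C; viability read as ATP content by CellTiter-Glo luminescence.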
Gal4-VP16 FLuc = VP16 counterscreen qHTS for inhibitors of ROR gamma transcriptional activity; Drosophila S2 Gal4-VP16 UAS-luciferase, luminescence, 20 h; Potency, µM (series often up to 53.6 µM), inactives show at the top dose activity, negative = inhibition, usual class: inhibitors; 310,000 tested, 3.5% active; AID 2546, 2010;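 also: Gal4-VP16 expression switched on by copper sulfate through the metallothionein promoter; nearly all actives have a fitted effect of over 50% in size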
DT40 TDP1 no CPT = qHTS for Inhibitors of human tyrosyl-DNA phosphodiesterase 1 (TDP1): qHTS in cells in absence of CPT. DT40 Tdp1-/- hTDP1 cells, no CPT, ATP luminescence, 48 h. Potency, µM (series often up to 46.2 µM), without a hit: at the highest dose activity change, negative = growth inhibition, usual class: inhibitors. 420,000 tested, 15% active. AID 686978, 2013; also: nearly all actives have a fitted effect of over 55% in size
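Growth kinetics read by CellTiter-Glo luminescence after ≥48 hr at 37 °C. Cells: DT40 Tdp1-/- stably carrying human TDP1, 400 per well, compound exposure in the absence of CPT (DMSO vehicle).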
ALOX12 inh = Primary qHTS assay for inhibitors of human arachidonate 12S-lipoxygenase (ALOX12): Round 2 | Polyunsaturated fatty acid lipoxygenase ALOX12 (Homo sapiens), P18054 | purified 12hLO, xylenol orange hydroperoxide absorbance | Potency, µM (highest dose often 108 µM), for inactives: at the highest dose activity change, negative = inhibition, actives largely listed as inhibitors | 580,000 tested, 1.1% active
Target sequence (P18054 whole entry, looked up): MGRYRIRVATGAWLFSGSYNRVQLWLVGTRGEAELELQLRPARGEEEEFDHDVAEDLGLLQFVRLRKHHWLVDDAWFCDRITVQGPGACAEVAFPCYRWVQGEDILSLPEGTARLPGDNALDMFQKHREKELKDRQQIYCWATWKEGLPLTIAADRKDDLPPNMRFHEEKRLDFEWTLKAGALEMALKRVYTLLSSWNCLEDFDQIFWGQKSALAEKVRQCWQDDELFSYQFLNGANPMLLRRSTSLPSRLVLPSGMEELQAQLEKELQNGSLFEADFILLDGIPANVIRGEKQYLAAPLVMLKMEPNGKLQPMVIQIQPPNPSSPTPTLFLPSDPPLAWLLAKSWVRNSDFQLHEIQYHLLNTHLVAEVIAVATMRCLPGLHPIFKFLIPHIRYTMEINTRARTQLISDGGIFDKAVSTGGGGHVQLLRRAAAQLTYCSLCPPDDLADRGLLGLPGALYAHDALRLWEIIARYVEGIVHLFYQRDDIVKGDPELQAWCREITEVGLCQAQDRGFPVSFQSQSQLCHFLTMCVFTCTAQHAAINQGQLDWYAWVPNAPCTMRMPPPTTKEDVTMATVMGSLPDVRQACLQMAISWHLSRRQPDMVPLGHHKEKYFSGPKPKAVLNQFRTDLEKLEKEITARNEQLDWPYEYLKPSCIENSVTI
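Purified human 12hLO (150 nM final) in 25 mM Hepes, 0.01% Triton X-100, pH 7.0 was preincubated 15 min at room temperature with compound. Then 40 uM arachidonic acid was added, 30 min. Hydroperoxide was read by Fe-XO absorbance ratio 573/405 nm.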
* = called active by the depositor; [ ] = another dose, or the depositor's remark. Hits are enriched below; roughly 15% of the tested compounds scored in any of these assays. Calls follow the shape of the dose curve; as a rule, active = well fitted curve in the direction sought with a large enough effect; inconclusive = small, poorly fitted or top-dose-only effect, or another doubt; inactive = no such curve, though single readings can be large; an effect the other way counts as inactive or inconclusive. % is scaled to controls: 0 for no effect and ±100 for the full control effect; potency is read from the fitted curve at half-maximal effect.

How did CCC(=O)N1Cc2ccccc2CC2(CCCCN2Cc2ccncc2)C1 (stereo not drawn) do in these assays?
ALOX12 inh: 6%[6.33 µM]

How did CC1(c2ccc(Cl)cc2Cl)OCC(Cn2ccnc2)O1 (stereo not drawn) do in these assays?
RORg inh: -11%; ELG1 DNA repair: inconclusive; DT40 TDP1 CPT: 21µM*; Gal4-VP16 FLuc: -28%; DT40 TDP1 no CPT: 23µM*; ALOX12 inh: inconclusive

What do the screens show for `CCOC(=O)CNC(c1ccccc1)c1cc(Br)ccc1NC(=O)OCC` (stereo not drawn)?
RORg inh: 9%; ELG1 DNA repair: -20%; DT40 TDP1 CPT: inconclusive; Gal4-VP16 FLuc: 0%; DT40 TDP1 no CPT: inconclusive; ALOX12 inh: 16%

How did Cc1ccc(-n2nc3ccc(NC(=O)c4ccc5c(c4)OCO5)cc3n2)cc1 do in these assays?
RORg inh: 23%; ELG1 DNA repair: 16%; DT40 TDP1 CPT: inconclusive; Gal4-VP16 FLuc: inconclusive; DT40 TDP1 no CPT: inconclusive; ALOX12 inh: 19%

Results for CN(C)S(=O)(=O)c1ccc(C(=O)N2CCCc3ccccc32)cc1 ?
ALOX12 inh: -35%

What do the screens show for `CC[C@]12c3[nH]c4cc(-c5ccco5)ccc4c3CCN1C(=O)[C@@H](CC(=O)NCc1cccc(C(F)(F)F)c1)C[C@@H]2C(=O)N1CCN(C(=O)C2CC2)CC1`?
ELG1 DNA repair: inconclusive; DT40 TDP1 CPT: 16µM*; DT40 TDP1 no CPT: inconclusive; ALOX12 inh: -24%

Results for COc1cc(-c2nc3ccc(C)cn3c2NCc2ccccc2)ccc1-c1cccc(Cl)c1 ?
ELG1 DNA repair: -8%; DT40 TDP1 CPT: inconclusive; DT40 TDP1 no CPT: inconclusive; ALOX12 inh: inconclusive

What do the screens show for `Cc1ccccc1C(OC(=O)c1nn(C)c(=O)c2ccccc12)C(F)(F)F` (stereo not drawn)?
ALOX12 inh: 24%

Results for Cc1ccc(-c2nc(NC(=O)c3cc(C)on3)sc2C)cc1 ?
ALOX12 inh: -2%

Results for CC1(C)CCCN(Cc2c(O)ccc3c(=O)c(-c4nc5ccccc5s4)c(N)oc23)C1 ?
RORg inh: -36%; ELG1 DNA repair: inconclusive; DT40 TDP1 CPT: 18µM*; Gal4-VP16 FLuc: -13%; DT40 TDP1 no CPT: 13µM*; ALOX12 inh: 14%

What do the screens show for `Cn1nnc2c(N3CCN(Cc4ccccc4)CC3)ncnc21`?
DT40 TDP1 CPT: inconclusive; DT40 TDP1 no CPT: 16µM*

How did COc1cccc(Cn2c(=O)c(-c3cccs3)nc3cnc(N4CCNCC4)nc32)c1 do in these assays?
RORg inh: inconclusive; DT40 TDP1 CPT: inconclusive; Gal4-VP16 FLuc: inconclusive; DT40 TDP1 no CPT: 18µM*; ALOX12 inh: inconclusive

Results for O=C(Nc1ccc(S(=O)(=O)N2CCOCC2)cc1)c1ccc([N+](=O)[O-])o1 ?
RORg inh: -11%; ELG1 DNA repair: inconclusive; DT40 TDP1 CPT: 1µM*; Gal4-VP16 FLuc: inconclusive; DT40 TDP1 no CPT: 2.6µM*; ALOX12 inh: -36%

Results for Cc1ccc(S(=O)(=O)Nc2c(Cl)c(Cl)c(O)c3ccccc23)cc1 ?
RORg inh: 18µM*; ELG1 DNA repair: -11%; Gal4-VP16 FLuc: inconclusive

Results for CCOc1ccc2nc(SCC(=O)N3CCN(S(=O)(=O)c4ccccc4)C3)[nH]c2c1 ?
ALOX12 inh: 26%

How did CCOCCn1c(=NC(=O)c2ccc(S(=O)(=O)N3CCOCC3)cc2)sc2cc(S(N)(=O)=O)ccc21 do in these assays?
RORg inh: 21%; ELG1 DNA repair: 18µM*; DT40 TDP1 CPT: inconclusive; Gal4-VP16 FLuc: inconclusive; DT40 TDP1 no CPT: inconclusive; ALOX12 inh: 4%

What do the screens show for `CCCn1c(=N)n(CC(=O)c2cccs2)c2ccccc21`?
RORg inh: 24%; ELG1 DNA repair: 5%; DT40 TDP1 CPT: inconclusive; Gal4-VP16 FLuc: 2%; DT40 TDP1 no CPT: inconclusive; ALOX12 inh: 16%

How did O=C(Nc1ccc(F)cc1)c1nc2ccccc2nc1N1CCOCC1 do in these assays?
ALOX12 inh: 25%

What do the screens show for `CCOc1cc(C(=S)N2CCCCC2)ccc1OS(=O)(=O)c1ccc(Cl)cc1`?
RORg inh: 10µM*; ELG1 DNA repair: inconclusive; DT40 TDP1 CPT: 16µM*; Gal4-VP16 FLuc: -21%; DT40 TDP1 no CPT: 23µM*; ALOX12 inh: -21%

Results for CCCCOc1ccc(-c2cn3ccccc3n2)cc1[N+](=O)[O-] ?
RORg inh: 0%; ELG1 DNA repair: inconclusive; DT40 TDP1 CPT: inconclusive; Gal4-VP16 FLuc: -16%; DT40 TDP1 no CPT: 26µM*; ALOX12 inh: -26%

How did CCCCn1c(SCC(=O)Nc2ccc(OC)cc2)nc2c(oc3ccccc32)c1=O do in these assays?
ALOX12 inh: 1%

Results for CCn1c2ccc(F)cc2c2nnc(NN)nc21 ?
RORg inh: 7%; ELG1 DNA repair: -19%; DT40 TDP1 CPT: inconclusive; Gal4-VP16 FLuc: -18%; DT40 TDP1 no CPT: 16µM*; ALOX12 inh: -3%

What do the screens show for `CSc1nc(N)c2c(n1)NC1=C(C(=O)CC(C)(C)C1)C2c1ccc(F)cc1` (stereo not drawn)?
ALOX12 inh: -40%

What do the screens show for `CCOCc1nc(C2CCCN(C(=O)c3ccc(OC)cc3OC)C2)no1` (stereo not drawn)?
ALOX12 inh: 30%

How did COc1cc(SC)ccc1C(=O)N1CCN(c2ccccc2)CC1 do in these assays?
RORg inh: 6%; ELG1 DNA repair: -9%; DT40 TDP1 CPT: -9%; Gal4-VP16 FLuc: 3%; DT40 TDP1 no CPT: inconclusive; ALOX12 inh: -2%

Results for CCOC(=O)c1oc2c(c1C)-c1nn(Cc3ccc(Cl)cc3)cc1CC2 ?
DT40 TDP1 CPT: 16µM*; DT40 TDP1 no CPT: 21µM*; ALOX12 inh: -19%

Source: PubChem
